# In the supplement of paper PMC8728848:
# The entries come from a sample that favours the strongest signals as a whole.
# Tests used:
# Assay in all cases: glycan array binding signal (z-score within array); higher = stronger binding
# Conditions in all cases: glycan notation: IUPAC condensed, linker removed
# [1] = biological target: GlcA(b1-3)GlcNAc
# Outline: (§1)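 Glycan array binding is given as a within-array Z-score, which can be read as non-binding when negative. The arrays, 3228 of them, came from the Consortium for Functional Glycomics database and were retained only where the protein sequence was available. Z-scores were averaged across arrays of the same protein sequence at different concentrations or buffers and across linkers.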
# [2] = biological target: GlcA(b1-6)Gal
# Outline: as §1
# [3] = biological target: GlcNAc(a1-4)Gal(b1-4)GlcNAc(b1-3)Gal(b1-4)GlcNAc
# Outline: as §1
# [4] = biological target: GlcNAc(a1-6)Gal(b1-4)GlcNAc
# Outline: as §1
# [5] = biological target: GlcNAc(b1-3)Gal(b1-4)GlcNAc(b1-2)Man(a1-3)[GlcNAc(b1-3)Gal(b1-4)GlcNAc(b1-2)Man(a1-6)]Man(b1-4)GlcNAc(b1-4)GlcNAc
# Outline: as §1
# [6] = biological target: GlcNAc(b1-3)Gal(b1-4)GlcNAc(b1-3)Gal(b1-4)GlcNAc(b1-3)Gal(b1-4)GlcNAc(b1-2)[GlcNAc(b1-3)Gal(b1-4)GlcNAc(b1-3)Gal(b1-4)GlcNAc(b1-3)Gal(b1-4)GlcNAc(b1-6)]Man(a1-6)[GlcNAc(b1-3)Gal(b1-4)GlcNAc(b1-3)Gal(b1-4)GlcNAc(b1-3)Gal(b1-4)GlcNAc(b1-2)Man(a1-3)]Man(b1-4)GlcNAc(b1-4)[Fuc(a1-6)]GlcNAc
# Outline: as §1
# [7] = biological target: GlcNAc(b1-3)Gal(b1-4)GlcNAc(b1-3)Gal(b1-4)GlcNAc(b1-3)Gal(b1-4)GlcNAc(b1-3)Gal(b1-4)GlcNAc(b1-2)[GlcNAc(b1-3)Gal(b1-4)GlcNAc(b1-3)Gal(b1-4)GlcNAc(b1-3)Gal(b1-4)GlcNAc(b1-3)Gal(b1-4)GlcNAc(b1-6)]Man(a1-6)[GlcNAc(b1-3)Gal(b1-4)GlcNAc(b1-3)Gal(b1-4)GlcNAc(b1-3)Gal(b1-4)GlcNAc(b1-3)Gal(b1-4)GlcNAc(b1-2)Man(a1-3)]Man(b1-4)GlcNAc(b1-4)[Fuc(a1-6)]GlcNAc
# Outline: as §1
# [8] = biological target: GlcNAc(b1-3)Gal(b1-4)GlcNAc(b1-3)[GlcNAc(b1-3)Gal(b1-4)GlcNAc(b1-3)]GalNAc
# Outline: as §1
# [9] = biological target: GlcNAc(b1-3)Gal(b1-4)GlcNAc(b1-6)[GlcNAc(b1-3)]Gal(b1-4)GlcNAc
# Outline: as §1
# [10] = biological target: GlcNAc(b1-3)GalNAc
# Outline: as §1
# [11] = biological target: GlcNAc(b1-6)GalNAc
# Outline: as §1
# [12] = biological target: Kdn(a2-3)Gal(b1-3)GalNAc
# Outline: as §1
# [13] = biological target: Man(a1-3)[Man(a1-6)]Man(a1-6)[Man(a1-3)]Man
# Outline: as §1
# [14] = biological target: Man(a1-3)[Man(a1-6)]Man(a1-6)[Man(a1-3)]Man(b1-4)GlcNAc(b1-4)GlcNAc
# Outline: as §1
# [15] = biological target: Man(a1-3)[Man(a1-6)]Man(b1-4)GlcNAc(b1-4)GlcNAc
# Outline: as §1
# [16] = biological target: Neu5Ac(a2-3)Gal
# Outline: as §1
# [17] = biological target: Neu5Ac(a2-3)Gal(b1-4)GlcNAc(b1-3)Gal(b1-4)GlcNAc(b1-3)[Neu5Ac(a2-3)Gal(b1-4)GlcNAc(b1-3)Gal(b1-4)GlcNAc(b1-6)]GalNAc
# Outline: as §1
# [18] = biological target: Neu5Ac(a2-3)Gal(b1-4)GlcNAc(b1-3)Gal(b1-4)[Fuc(a1-3)]GlcNAc
# Outline: as §1
# [19] = biological target: Neu5Ac(a2-3)Gal(b1-4)[Fuc(a1-3)]GlcNAc(b1-3)GalNAc
# Outline: as §1
# [20] = biological target: Neu5Ac(a2-3)GalNAc(b1-4)GlcNAc
# Outline: as §1
# [21] = biological target: Neu5Ac(a2-6)Gal(b1-4)GlcNAc(b1-2)Man
# Outline: as §1
# [22] = biological target: Neu5Ac(a2-6)Gal(b1-4)GlcNAc(b1-2)Man(a1-6)[Gal(b1-4)GlcNAc(b1-2)Man(a1-3)]Man(b1-4)GlcNAc(b1-4)GlcNAc
# Outline: as §1
# [23] = biological target: Neu5Ac(a2-6)Gal(b1-4)GlcNAc(b1-2)Man(a1-6)[GlcNAc(b1-2)Man(a1-3)]Man(b1-4)GlcNAc(b1-4)GlcNAc
# Outline: as §1
# [24] = biological target: Neu5Ac(a2-6)Gal(b1-4)GlcNAc(b1-3)Gal(b1-4)GlcNAc(b1-2)Man(a1-3)[Neu5Ac(a2-6)Gal(b1-4)GlcNAc(b1-3)Gal(b1-4)GlcNAc(b1-2)Man(a1-6)]GalNAc
# Outline: as §1
# [25] = biological target: Neu5Ac(a2-6)Gal(b1-4)GlcNAc(b1-3)Gal(b1-4)GlcNAc(b1-3)[Neu5Ac(a2-6)Gal(b1-4)GlcNAc(b1-3)Gal(b1-4)GlcNAc(b1-6)]GalNAc
# Outline: as §1
# [26] = biological target: Neu5Ac(a2-6)Gal(b1-4)GlcNAc(b1-6)[Gal(b1-3)GlcNAc(b1-3)]Gal(b1-4)Glc
# Outline: as §1
# [27] = biological target: Neu5Gc(a2-3)Gal(b1-3)GlcNAc
# Outline: as §1
# [28] = biological target: Neu5Gc(a2-8)Neu5Gc(a2-3)Gal(b1-4)GlcNAc
# Outline: as §1
binder,measurement,setting,value
HFR-3 (Triticum aestivum) (protein) MKGLLLCALALAFAAVTTHAQLQSCPTRCGKQADGMECPNNLCCSKDGYCGLGVDYCSAGAGCQSGACYDNKICGAQANGTLCRNNHCCSSGGRCGYGREYCSNGCQGGPCWADLKCGHLDNGKLCPNNLCCSQYGYCGLGPEFCGTGCQNGACSTDKPCGNKANGAPCTNNYCCSQYGSCGLGKDYCGTGCQNGACN,glycan array binding signal (z-score),[1],0.799
same,glycan array binding signal (z-score),[2],-0.641
same,glycan array binding signal (z-score),[3],0.598
same,glycan array binding signal (z-score),[4],-0.582
same,glycan array binding signal (z-score),[5],0.65
same,glycan array binding signal (z-score),[6],2.43
same,glycan array binding signal (z-score),[7],1.15
same,glycan array binding signal (z-score),[8],0.04
same,glycan array binding signal (z-score),[9],-1.09
same,glycan array binding signal (z-score),[10],2.18
same,glycan array binding signal (z-score),[11],-0.591
same,glycan array binding signal (z-score),[12],2.75
same,glycan array binding signal (z-score),[13],2.17
same,glycan array binding signal (z-score),[14],3.89
same,glycan array binding signal (z-score),[15],0.828
same,glycan array binding signal (z-score),[16],-0.367
same,glycan array binding signal (z-score),[17],0.555
same,glycan array binding signal (z-score),[18],-0.597
same,glycan array binding signal (z-score),[19],-0.052
same,glycan array binding signal (z-score),[20],1.18
same,glycan array binding signal (z-score),[21],0.755
same,glycan array binding signal (z-score),[22],-0.801
same,glycan array binding signal (z-score),[23],-0.077
same,glycan array binding signal (z-score),[24],0.189
same,glycan array binding signal (z-score),[25],0.943
same,glycan array binding signal (z-score),[26],-0.251
same,glycan array binding signal (z-score),[27],-0.969
same,glycan array binding signal (z-score),[28],-0.961
